Results: PubChem BioAssay AID2501 (Southern Research Specialized Biocontainment Screening …, 2010)
The campaign covered roughly 2,200 compounds. About 1,200 (55%) were called active. The limit is not given here; nearly all actives have IC50 up to about 92 µM. So high a share suggests a set chosen from earlier hits. Some of the results follow.

test: counter assay for TAg ATPase ADP read-out – biochemical, ADP-Hunter, fluorescence, counter-screen (AID 2501); conditions: series mostly up to 100 µM;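 also: purified T antigen ATPase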

Compound	IC50
COc1cccc(-n2c(=O)c3ccccc3n3c(=S)[nH]nc23)c1	16.1 µM (active)
COc1ccc(/C=N/NC(=O)CCc2n[nH]c(=O)[nH]c2=O)cc1O	7.94 µM (active)
Nc1ncnc2oc(-c3ccco3)c(-c3ccco3)c12	inactive
CC1=C(C)CS(=O)N(S(=O)(=O)c2ccc(Cl)cc2)C1 (centres undefined)	inactive
Cc1ccc(-c2nc3ncccn3c2NC2CCCCC2)o1	6.91 µM (active)
CCOc1cc(/C=C2\SC(=NC)N(C)C2=O)cc(Cl)c1OC(C)=O	inactive
O=C(COc1cccc2cccnc12)N/N=C/c1ccc(O)cc1	73.5 µM (active)
O=C(CCN1C(=O)C2CCCCC2C1=O)N1CCN(S(=O)(=O)c2cccc(F)c2)CC1 (centres undefined)	inactive
O=C(CSc1cccc2cccnc12)N/N=C/c1ccc(O)cc1	4.35 µM (active)
CCc1cc(C(=O)N/N=C/c2ccc(O)cc2)c2ccccc2n1	2.69 µM (active)
Cc1cc(C)c(S(=O)(=O)Nc2cc(SCC(=O)O)c(O)c3ccccc23)cc1C	inactive
CCOC(=O)c1c(NC(=O)c2ccc(S(=O)(=O)N(C)CC3CCCO3)cc2)sc2c1CC(C)(C)NC2(C)C (centres undefined)	inactive
CCN=c1scc(C)n1/N=C/c1cc(Br)c(O)c(OC)c1	14.6 µM (active)
O=C(Nc1ccc2c(c1)C(=O)OC2)c1ccc(C(F)(F)F)cc1	inactive
CCn1c2ccccc2c2nnc(SCC(=O)N(C)C3CCS(=O)(=O)C3)nc21 (centres undefined)	inactive
Cn1cccc1/C=N/N1CCN(Cc2ccccc2)CC1	21 µM (active)
Cc1ccc(C2C(C#N)=C(N)Oc3c2oc(CO)cc3=O)o1 (centres undefined)	inactive
O=c1cc(CN2CCN(Cc3ccc(F)cc3)C(CCO)C2)[nH]c2ccccc12 (centres undefined)	inactive
CC(=O)Nc1nnc(SCc2cccc(F)c2)s1	inactive
O=C(CN1C(=O)/C(=C\c2ccco2)SC1=S)Nc1ccc(O)cc1C(=O)O	inactive
CC(C)(C)c1cc(C(=O)N/N=C/c2ccc(O)cc2)n(-c2ccccc2)n1	61.4 µM (active)
CCC(C)N(C(=O)COC(=O)/C=C/c1ccc(O)c(OC)c1)C1CCS(=O)(=O)C1 (centres undefined)	19 µM (active)
CC(=O)Nc1ccc(OC(=O)C(CCS(C)(=O)=O)N2C(=O)c3ccccc3C2=O)cc1 (centres undefined)	7.41 µM (active)
O=C(CN1C(=O)/C(=C/c2ccco2)SC1=S)NC1CCS(=O)(=O)C1 (centres undefined)	35.1 µM (active)
CCOC(=O)c1c(N2C(=O)Nc3cc(Cl)c(Cl)cc3N2O)sc2c1CCCCC2	inactive
CC(=O)Oc1ccc(C(=O)Nc2ccccc2C(=O)N2CCCCC2)cc1	inactive

Compound	IC50
OCCc1c[nH]c2ccc(C(F)(F)F)cc12	inactive
CCc1cc(=O)oc2cc(OCC(N)=O)c(Cl)cc12	inactive
Cc1ccc(-c2nc(CN(Cc3cnn(C)c3)C(C)C)c(C)o2)o1	inactive
CCOc1cc(/C=N/Nc2ncnc(Cl)c2N)ccc1O	3.29 µM (active)
COc1cc(C2NC(=S)NC(C)=C2C(=O)Nc2cc(C)cc(C)c2)ccc1O (centres undefined)	inactive
CC(C)(C)c1ccc(OCCC(=O)NNC(=O)c2ccccc2)cc1	41.8 µM (active)
COc1ccc2[nH]c(=O)c(CNc3ccccc3OC)cc2c1	inactive
Cc1ccc(CN2CCN(Cc3cn[nH]c3-c3cccc(F)c3)CC2CCO)o1 (centres undefined)	inactive
N#Cc1c(N2CCCCC2)nc(N)c2c(N)nc(SCC(=O)O)cc12	inactive
Cc1ccc(NC(=S)NCC2CCN(C(C)c3ccccc3)C2)cc1C (centres undefined)	inactive
Cn1c(CCN2CCCCCC2)nc2cc(NC(=O)Nc3ccccc3)ccc21	inactive
O=C1NC(=O)C(c2ccccc2[N+](=O)[O-])=C1Nc1ccc(O)c(Cl)c1	11.8 µM (active)
CCCOc1ccc(Cc2nn3c(=O)/c(=C/c4ccco4)sc3nc2=O)cc1	inactive
CCOc1cc(/C=C2/N=C(C)C(C(=O)OC)=C2O)ccc1O	3.91 µM (active)
COc1ccc(C(=O)CCNc2ccc(C)c(Cl)c2)cc1	inactive
Cn1ncc2nnn(-c3ccccc3)c(=O)c21	inactive
COC(=O)CSc1nnc(CNc2ccc(OC)cc2)n1C	19.3 µM (active)
NNC(=O)c1sc2nc(N3CCOCC3)c3c(c2c1N)CCCC3	36.6 µM (active)
Cc1[nH]n(-c2ccccc2)c(=S)c1C=Nc1ccc([N+](=O)[O-])cc1	48 µM (active)
Cc1cc2c(N=O)c(NO)ccc2[nH]1	24.4 µM (active)
O=c1c(OC2OC(CO)C(O)C(O)C2O)c(-c2ccc(O)c(O)c2)oc2cc(O)cc(O)c12 (centres undefined)	6.33 µM (active)
COC/C=C/C1=CC2=CC(=O)C(C)(OC(=O)c3ccco3)C(=O)C2=CO1 (centres undefined)	2.83 µM (active)
CN(C)c1ccc(NS(=O)(=O)c2cccc(Cl)c2)cc1	13 µM (active)
Oc1cc(O)c2c(c1)O[C@H](c1ccc(O)c(O)c1)[C@@H](O)C2	11.9 µM (active)
CCOc1ccccc1NC(=O)NC(C)c1ccncc1 (centres undefined)	inactive
Cn1c(SCC(=O)c2cc(Cl)c(Cl)s2)nnc1-c1ccco1	inactive

Compound	IC50
Nc1nc(-c2ccco2)cs1	10.8 µM (active)
CN=c1scc(C)n1/N=C/c1ccc(O)cc1O	3.58 µM (active)
COc1cc(C(=O)N/N=C(\C)Cn2nc([N+](=O)[O-])cc2C)ccc1O	16.1 µM (active)
COC(=O)c1[nH]c2ccc(Br)cc2c1NC(=O)Oc1ccccc1	inactive
O=S(=O)(O)c1cc(O)c2c(O)c(N=Nc3cc(Cl)ccc3O)c(S(=O)(=O)O)cc2c1	81.2 µM (active)
NS(=O)(=O)c1cc(C(=O)NC2CCSc3ccccc32)ccc1Cl (centres undefined)	inactive
On1ccccc1=S	inactive
O=c1[nH]c(=O)c2nnc(N/N=C\c3ccc(O)cc3)nc2[nH]1	7.96 µM (active)
Oc1ccc(-c2nc(=S)[nH][nH]2)cc1	2.49 µM (active)
COc1cc(C(C)=O)ccc1OCC(O)Cn1nc(C)c(C(C)=O)c1C (centres undefined)	49.1 µM (active)
NC1=NC(=O)S/C1=C\c1ccc(O)cc1	3.6 µM (active)
O=S(=O)(NC1=NCCCCC1)c1ccc2sc(NS(=O)(=O)c3ccc4ccccc4c3)nc2c1	inactive
CN(C)c1ccc(NC(=O)c2cccc(N3C(=O)CCC3=O)c2)cc1	6.4 µM (active)
Nc1ccc2nc(-c3cccs3)[nH]c2c1	3.65 µM (active)
Cc1cc(SCC(=O)N/N=C/c2ccc(O)c(O)c2)nc2ccccc12	5.75 µM (active)
OCC1CCCN(C(=S)Nc2ccc(Nc3ccccc3)cc2)C1 (centres undefined)	3.07 µM (active)
O=C(O)CSc1cc(NS(=O)(=O)c2ccc(Cl)cc2)c2ccccc2c1O	inactive
CCOC1=C/C(=C/c2c(N)n3nc(-c4ccccc4)sc3nc2=O)C=CC1=O	11.2 µM (active)
O=C(CC1SC(=O)N(c2ccccc2)C1=O)Nc1cccc2ccccc12 (centres undefined)	inactive
COc1cc(/C=C2\SC(=S)N(C(Cc3ccccc3)C(=O)O)C2=O)ccc1O (centres undefined)	6.37 µM (active)
CC(=O)CSc1nc(C(F)(F)F)cc(=O)n1-c1ccccc1	inactive
O=C(CCN1C(=O)c2ccccc2S1(=O)=O)NCc1ccco1	inactive
CCn1c(SCC(=O)Nc2cccc(C(C)=O)c2)nnc1C(C)C	inactive
CCc1ccc(OCc2nnc(SCC(=O)Nc3cccc(C(=O)N4CCOCC4)c3)o2)cc1	inactive
COc1ccc(-n2cc(CN3CCCC3)c(-c3cccc(F)c3)n2)cc1	inactive
C=CCN1C(=O)/C(=C\C(C)=C\c2ccccc2)SC1=S	inactive

Compound	IC50
Nc1ccc(-c2nc3cc(N)ccc3n2CCO)cc1	9.16 µM (active)
O=C1NN(c2ccccc2)C(=O)/C1=C/c1ccc(-c2cccc(C(=O)O)c2)o1	14.1 µM (active)
COC(=O)CCC(=O)OC1(C)C(=O)C2=COC(c3ccc(OC)cc3)=CC2=C(Br)C1=O (centres undefined)	inactive
Cc1ccc(C)c(-c2nc3ccc(N)cc3[nH]2)c1	4.86 µM (active)
CN(C)c1ccc(NC(=O)c2ccc(N3CCOCC3)nc2)cc1	3.34 µM (active)
Cc1nc(-c2ccc(O)c(O)c2)cs1	6.64 µM (active)
O=C(O)[C@H]1CCCC[C@H]1C(=O)Nc1ccc(Nc2ccccc2)cc1	3.86 µM (active)
Cc1cc(C)c2c(=O)n(CC(=O)NCCCN3CCN(c4ccccc4F)CC3)sc2n1	inactive
Oc1ccc(CCNc2c3ccccc3nc3ccccc23)cc1O	6.72 µM (active)
O=C(CCCCl)NC1=NN(c2ccccc2)C(=O)C1	12.6 µM (active)
COc1ccc(O)c(C(=O)C2c3ccccc3C(=O)N2c2ccc(C)cc2)c1 (centres undefined)	inactive
O=C1NC(=O)/C(=C/c2ccc(O)cc2)S1	5.07 µM (active)
O=C(CN1CCN(S(=O)(=O)c2ccc(F)cc2)CC1)c1ccc(O)c(O)c1	7.5 µM (active)
CC(=O)c1cccc(NC(=O)N2CCCC2C(=O)NCc2ccccc2)c1 (centres undefined)	inactive
Cc1nc2cc(NCc3nc4ccccc4n3Cc3ccccc3)ccc2n1C	inactive
CN1CCN(S(=O)(=O)c2ccc(N3CCN(c4ccc(O)cc4)CC3)c([N+](=O)[O-])c2)CC1	4.03 µM (active)
O=C1SC(SCc2ccccc2)=N/C1=C\c1ccco1	inactive
COc1ccc(NCCc2ccccn2)cc1	2.41 µM (active)
O=C(O)CC(CCc1ccccc1)OC1OC(CO)C(O)C(O)C1O (centres undefined)	inactive
COc1cc(/C=C2/C(=O)NN(c3ccc(Cl)c(Cl)c3)C2=O)cc([N+](=O)[O-])c1O	14.6 µM (active)
CN1\C(=C/C=C/C=C/C=[N+](C)C)C(C)(C)c2ccccc21	12.3 µM (active)
Cc1occc1-c1nnc(SCC(=O)c2ccccc2)n1CC1CCCO1 (centres undefined)	inactive
O=C(CCCN1C(=O)/C(=C\c2ccco2)SC1=S)Nc1ccc(O)cc1C(=O)O	inactive
Oc1ccc2[nH]ccc2c1	2.23 µM (active)
O=Nc1c(-c2cccc([N+](=O)[O-])c2)nc2ncccn12	inactive
O=C(O)Cc1c[nH]c2cccc(O)c12	34.4 µM (active)
